From the supplement of paper PMC3334620
In all, about 33,000 sequences were measured (“E-score (-0.5 to 0.5)”: median about -0.036, highest 2% from about 0.37 on). Many of the other results were omitted from the sample, so the highest values are more common in it than they were.

target: T1, Yer064c (UniProt P40041); experiment: PBM E-score (8-mer binding enrichment) (E-score (-0.5 to 0.5)); higher = stronger / more preferred TF binding; conditions: protein concentration: 200 nM; construct: GST-full length
T1 sequence: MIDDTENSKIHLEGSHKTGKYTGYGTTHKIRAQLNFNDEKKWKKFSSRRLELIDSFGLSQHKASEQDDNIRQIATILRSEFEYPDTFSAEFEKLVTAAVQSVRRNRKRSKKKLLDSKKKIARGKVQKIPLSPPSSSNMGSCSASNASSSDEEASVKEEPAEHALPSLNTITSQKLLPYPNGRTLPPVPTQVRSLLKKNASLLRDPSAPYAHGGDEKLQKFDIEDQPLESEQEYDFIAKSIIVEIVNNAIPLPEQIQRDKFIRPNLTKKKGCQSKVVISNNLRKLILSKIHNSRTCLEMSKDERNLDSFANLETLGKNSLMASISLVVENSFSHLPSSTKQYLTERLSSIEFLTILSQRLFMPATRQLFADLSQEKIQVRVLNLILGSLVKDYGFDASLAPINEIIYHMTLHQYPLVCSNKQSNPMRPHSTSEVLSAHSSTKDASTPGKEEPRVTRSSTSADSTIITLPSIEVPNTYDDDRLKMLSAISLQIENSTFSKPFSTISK
Method: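 Universal 'all 10-mer' protein binding microarrays (Agilent AMADID 015681) probed with GST-tagged S. cerevisiae TFs (full-length or DBD) made by in vitro transcription/translation (PURExpress), about 100-200 nM. Bound TF was detected with fluorescent anti-GST. Each ungapped 8-mer (which stands for itself and its reverse complement) is scored by the PBM enrichment score (E-score), a modified Wilcoxon-Mann-Whitney statistic from -0.5 to +0.5, computed with the Universal PBM Analysis Suite. Scale: above 0.35 generally sequence-specific binding.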

Sequence	PBM E-score
GACGAAGC	-0.0864
AGAGAACT	-0.0782
CGACTACC	0.383
CGTCTTCC	-0.0994
AGTTTTGC	0.0632
CGAACTCA	0.225
GATCATGC	0.134
GACTACAC	0.399
CTTAGTTC	0.0883
CCGCTAGC	-0.334
ACCCTGCC	-0.154
CAGACTCC	0.187
AACGTGGG	-0.189
AGTAAACC	-0.0239
GTGATTCA	0.474
ATCAGTCC	0.0464
GAACTAAC	-0.0243
CGTCATTA	-0.0609
ATGAGCCA	0.396
ACTCATGG	0.34
GGGTGGGA	-0.139
AAGATTTA	0.136
AAGTCACG	0.433
CGTTCACA	0.0136
GGAGTCAC	0.485

Sequence	PBM E-score
ACCATACT	0.0817
ACTCAAGG	0.29
AACTATCA	0.104
CATCTGTA	-0.0129
AACTACTA	-0.0232
ACAGAAGG	-0.0367
CGGTATAC	-0.119
ATTTTGCG	0.00719
CACATGTC	0.0407
AAATAGTT	-0.0372
TGCGGTAA	0.0977
CAATCACA	0.346
AAGGGTGT	-0.00845
GGAATTCA	-0.0346
AAAGACTT	0.294
CCAATCAC	0.182
AGTCAAAG	0.406
AGGTAGTA	0.0729
ACACGACT	0.408
TGAAGTAA	0.0152
AAGACACA	0.0498
AATCGTAT	0.118
CCTGACTA	0.461
AGAGAGGG	-0.162
GGTGATTA	0.447

Sequence	PBM E-score
AGCGACCA	-0.173
TCGGATCA	-0.0516
AGTGATTG	0.362
ACAATCAA	0.202
ACGTAGTA	-0.0277
CGCGATAC	-0.206
ATTTAGTC	0.444
ACGAGTCA	0.48
AGTCTCAC	0.337
AACTCTCA	0.0457
CGTCTTAC	-0.141
CACTATTA	0.0522
ATTGTACA	0.0112
AGCCATGA	0.282
ACGTAGTC	0.39
TCGACCAA	-0.188
ATCGTCAT	0.0309
AACCACCT	0.0325
CCTGCCAG	-0.212
CAGACTTC	-0.103
GGTGGCTA	0.181
ACGTGACT	0.468
CTGACTTA	0.407
CGTAGTCC	0.262
ATGACCGC	-0.075

Sequence	PBM E-score
ATCGTCAC	-0.00908
ACACCAGG	-0.148
GAAAGAAA	-0.0206
AGGTGAAA	0.0659
ACTCAGTG	0.251
GGTATCAA	0.0678
ATGACTCG	0.491
ACGTCACC	-0.162
GACTCCCA	0.381
ACTGTGAA	0.0208
CCGCCGCA	-0.299
AGGGGGGA	-0.362
AGATAGTC	0.403
CGATAGTC	0.422
CATAGTAA	0.212
TGTCAGAA	-0.00325
ACCCACCC	0.111
GGCCTGTA	-0.386
CTAAGGTA	0.105
GAGACACA	0.288
CGGCCGGC	-0.134
ACTTAGTA	0.162
ATTCAGCG	-0.0722
GAGTACTC	0.381
AATGCACA	-0.0113

Sequence	PBM E-score
TACTACAA	0.119
TAGAGTGA	0.171
GGGACACA	0.0557
GGAGTCCC	0.189
CTGATTCC	0.301
GGCTATCA	-0.11
CGTCGTCA	-0.142
GACTAGGC	0.297
TGCCAGCA	-0.0413
GAGACTCA	0.467
GTAGTCAA	0.445
CGAATCAG	0.384
AGAAACAG	-0.164
GAAAGTCC	-0.215
CCTAATCG	0.0953
GTCCATAA	-0.161
ACTCACAA	0.395
ACCTGCGG	-0.208
CTCTTGCA	0.00318
ATAAAACC	0.0678
AGCATTAA	0.0916
CCGGGGGC	-0.128
ATGTACTG	0.0673
GCGACTAA	0.442
CCTTAGTC	0.41

Sequence	PBM E-score
CTCTCGGA	0.144
ATATAGTC	0.403
AGGATCGG	-0.209
CCGGACTA	0.103
CGTTGCGC	-0.22
AGTCGCCA	0.356
AGATCTCA	0.0373
CACTAGTC	0.274
AACTCTAC	-0.212
AGTAGTCC	0.302
CACTCGAC	-0.0515
CCGTCATA	0.0861
GCCTGGGA	-0.343
ACAATCAC	0.351
AGACTCTG	0.301
ACTACTAA	0.25
ACCAAAAA	0.186
CCTGAGTC	0.461
ATAGTCCC	0.148
CAATGCAC	0.0625
ACTCACAG	0.353
GACTATCA	0.394
CGCTGCTA	-0.211
CCGACTTC	-0.0761
AGTAGTCA	0.478

Sequence	PBM E-score
CAATCATA	0.371
AGTCGTTG	0.326
AGAAGTCC	-0.056
AATCGTGC	0.137
AGGCCTCG	-0.184
ACTCAGCG	0.269
GCCTGCGA	-0.22
AGTCACCG	0.476
CCTTCTAG	-0.244
CGCTCTAG	-0.196
AGGGGGAT	-0.373
CACTAAGA	0.119
CTAACCGA	0.171
GCGAAAAC	-0.131
GACTATAA	0.389
GCCCATCC	-0.0789
CTTGATTA	0.303
CGTCAAGA	-0.229
CCCGGCAA	-0.166
AGCGCATC	-0.0879
AAATCATA	0.387
ACGAGAGC	-0.143
AGGCCTGC	-0.27
ATCTTCCG	-0.0471
CGGACTAC	0.248

Sequence	PBM E-score
AAGTCGGT	0.0145
GAGCAATC	0.146
GTTTATTA	0.148
GTCTATCA	0.0174
TACTTATA	0.116
CCACTAAA	-0.0544
AACGACTC	0.427
CCGTACAG	-0.123
AATGATTG	0.358
GTACCGCA	-0.0756
ACTCCAAT	0.238
AGTCAGTA	0.42
ACCTCCAA	0.0762
GGCAGCAA	-0.355
CCTTTCTA	-0.251
CTACTAAA	0.00127
AACTCTGA	0.186
CGGATTCA	0.194
CAGTCGGA	0.118
AACTCCGC	-0.0186
GGAAGTCA	0.426
AACTCAAC	0.123
AGGATTTC	-0.125
CCCGAGGG	-0.0969
TGACTCCA	0.479

Sequence	PBM E-score
CGGTTACC	0.0378
AAGTCACC	0.447
ACTCACCG	0.384
CGTGGAGC	-0.124
ATTCGAAG	0.15
CTAGGTAC	0.0158
AAGCATTG	-0.159
AAGATACG	-0.0653
ACGACTCC	0.423
AATTCACC	-0.0422
AGGATTCG	-0.0455
CTCGAGTA	0.109
ATGACTTG	0.435
TATCACCA	-0.0277
GAACTCAA	0.145
GTCAGTGA	0.31
AAGACTAA	0.442
ATTTCATA	-0.0227
AGTCATAG	0.482
AATATTGT	0.0413
TAGTCGAA	0.243
AGGCGACT	0.387
CTGAGTCC	0.402
GACGACGC	-0.226
GAAGTCAA	0.357

Sequence	PBM E-score
GACTCTAC	0.38
CGGGAGTC	0.413
CTACTTTC	0.0258
GGTAATTA	0.0662
AACCGTAC	-0.0826
GATTATGA	0.38
CCACTAAG	0.0593
AAGGCTGT	-0.161
TAATGGCA	-0.172
ACGACTCG	0.394
CTGACTAA	0.48
ATTCAGTG	0.214
GATGTGGA	0.0614
ATGATTTA	0.415
ACCCTGTG	-0.0328
TATAGTGA	0.134
AGTCGCAC	0.353
AATCATTG	0.43
GACTAGGA	0.376
CCTCAGTC	0.326
CTCTGTCC	-0.14
GGAGTACA	0.129
AATGGACC	0.0237
AGGATTCC	0.0611
CTTCATGC	-0.12

Sequence	PBM E-score
AGTCCTAT	0.306
GAGACTAA	0.413
CGTCAGGC	-0.19
GGTGACGA	-0.0961
AACTAAAC	-0.0459
CTTGACCC	-0.164
CTTGAGTA	0.233
AGACTACC	0.354
CTGAGCCA	0.31
AGACTAAC	0.413
AGGCGACG	-0.346
GCTCACCC	-0.0459
CTCGACTC	0.34
AACTCACC	0.275
AGTCACTG	0.457
GAGGACAA	-0.195
ACTCTCAG	0.125
AGGACTTG	0.0575
AACTAAAA	0.0564
CATCCACC	-0.0348
CAAAGCCG	-0.176
CATAGGCC	-0.158
AATAGGAG	-0.113
CCTCACCG	-0.033
CATTCACG	0.0972

Sequence	PBM E-score
GCTCATCC	-0.0652
GGCATACA	-0.226
ACTGACCC	0.0295
CTGAGTAC	0.291
ACGCACGG	-0.192
ATTGGTTG	-0.0268
CGTGACCC	0.0177
CGTCAAAA	-0.0525
ACGAATCT	0.123
ATGTAATC	0.291
ACCACTTG	-0.0296
GCAGTCCC	-0.00282
AGACTCAG	0.434
AGTCAATC	0.426
CATGAGAC	0.322
ATTCACGG	0.196
CGGCAAGA	-0.115
AGAGACTA	0.347
CGGGGCAG	-0.052
GACTCCTC	0.419
ACATGACA	0.155
CATGTTCC	-0.138
GACGAGTC	0.408
CTACTCAG	0.132
ACTGTGAT	0.165

Sequence	PBM E-score
GCTTGCCC	-0.427
CAGTAGTA	0.111
AAAGTCGT	0.258
CACAGTCG	0.203
CATCACCG	0.156
GAGACTCC	0.367
TCGACTAA	0.373
ATCAGGAA	0.00077
TCTAGACA	0.128
ACAGACTA	0.0746
AGCGGTCA	-0.0499
AGTGATTA	0.4
AGTCACTA	0.469
CGCGGACC	-0.262
ACGTCTAA	0.0568
GTCACTCA	0.334
ACGGCTAT	-0.24
ATACCATG	0.061
CTATCCCA	-0.208
CTCATGAC	0.381
GGTCTTCA	-0.144
ACGACGAT	0.023
TTAGTGAA	0.178
AGTAAAGG	0.0771
CATTTCGA	-0.0334

Sequence	PBM E-score
CCATCCCA	0.0189
CTTTAATC	0.29
AAGAGCCC	-0.196
GCAGTCAA	0.281
CTACTGAG	0.157
AGGACTCA	0.468
GGAGTTAC	-0.0565
ACAGAGTA	0.0495
CCGAATCA	0.348
GACGTCGA	-0.14
GAACCAGA	0.0172
TGATTGAA	0.333
CCTTTATC	-0.243
GACTCAAC	0.472
GGGAATCA	0.418
AGATAGGA	-0.126
AATGAGTA	0.389
AAGACCAG	-0.0791
GGAACTTA	-0.0956
